Bioassay records as filed in PubChem BioAssay.
Compounds with a hit are over-represented: about 4.1% of the library has one in this group of screens.
CHT PAM: CHT positive allosteric modulators, primary screen, cell-based, membrane potential dye, choline EC20; CHT-expressing cells; hits give high values; LV-AA mutant CHT in HEK293 cells; B-score at 10 µM; 0.49% of 310,000 active; AID 488977, 2010;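 active = initial fluorescence not abnormally high and integrated response B-score, plate-corrected, over 3 SD above library mean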
Target sequence (Q9GZV3 whole entry, looked up): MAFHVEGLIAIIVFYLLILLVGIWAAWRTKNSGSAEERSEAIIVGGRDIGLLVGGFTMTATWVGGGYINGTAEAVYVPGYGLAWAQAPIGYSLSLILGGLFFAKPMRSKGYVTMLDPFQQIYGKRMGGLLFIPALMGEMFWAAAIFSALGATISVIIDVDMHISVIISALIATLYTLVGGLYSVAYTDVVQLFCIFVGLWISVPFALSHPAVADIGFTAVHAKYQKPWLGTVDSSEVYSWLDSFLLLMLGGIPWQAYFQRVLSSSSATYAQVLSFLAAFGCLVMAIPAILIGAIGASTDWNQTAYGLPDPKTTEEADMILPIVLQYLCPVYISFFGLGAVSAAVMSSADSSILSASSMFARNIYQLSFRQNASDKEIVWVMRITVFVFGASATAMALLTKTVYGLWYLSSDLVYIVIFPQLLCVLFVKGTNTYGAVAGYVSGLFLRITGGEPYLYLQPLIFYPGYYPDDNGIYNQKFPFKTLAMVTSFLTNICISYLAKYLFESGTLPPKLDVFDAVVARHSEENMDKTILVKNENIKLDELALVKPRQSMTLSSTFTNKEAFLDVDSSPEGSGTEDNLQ
CHT inh: inhibitors of human choline transporter CHT; High affinity choline transporter 1 (Homo sapiens), Q9GZV3; CHT-expressing cells, membrane potential dye, choline response; hits give low values; B-score at 10 µM; 0.86% of 310,000 active; AID 488975, 2010;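 active = B-score over 3 SD under the library average, and starting fluorescence ratio not unusually high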;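 also: choline stimulus applied at its EC90 after an EC20 pre-addition; B-score computed on integrated fluorescence ratio after choline addition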
Mot1-301 SUMO: yeast Mot1-301 growth rescue at high temperature, primary screen, SUMOylation pathway inhibitor project, S. cerevisiae, ATP luminescence, 38.5C | S. cerevisiae Mot1-301 growth rescue; percent above DMSO median, 100 means doubled | growth rescue, % at 18.8 µM | 1% of 320,000 active;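 active = every valid replicate shows activation above 250% relative to neutral control wells; inactive = the rest, any valid replicate at or below 250%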
MEKK2 mut-MEK5: MEK5 binding signal on mutant MEKK2 PB1, primary screen, biochemical, multiplex bead flow cytometry, Alexa488-MEK5; AID 1530, 2009; 0.35% of 290,000 active; percent response, % at 10 µM; Alexa488-MEK5 binding to MEKK2 mutant; in the data active = percent response above about 24%, passing the limit was not always enough
MEKK2 WT-MEK5: modulators of MEK5 binding to wildtype MEKK2, primary screen, biochemical, multiplex bead flow cytometry, Alexa488-MEK5; Alexa488-MEK5 binding to MEKK2 WT; actives lie on both sides; binding response (% of control), % at 10 µM; 1.1% of 290,000 active; AID 1531, 2009; in the data active = binding response below about 67% or above about 130%
MEKK3 PB1 HTS: modulators of MEKK3-MEK5 PB1 binding, primary screen, biochemical, wildtype MEKK3, multiplex bead flow cytometry, Alexa488-MEK5; Mitogen-activated protein kinase kinase kinase 3 (Homo sapiens), Q99759; bead-based flow cytometry, Alexa488-MEK5 binding to MEKK3; actives lie on both sides; 0 = blocked by unlabeled MEK5, 100 = vehicle; 1.4% of 290,000 active; binding response (% of control), % at 10 µM;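 active = binding response more than 3 SD above or below the average of its plate-row segment, actives on both sides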;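 also: Alexa488 bead fluorescence after subtracting the streptavidin-only scavenger bead signal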
Mot1 SUMO dose: growth restoration of Mot1-301 yeast on galactose, dose response, SUMO pathway inhibitor project, whole organism, S. cerevisiae, ATP luminescence, cherry-picked samples | 2,300 tested, under 10 active | AID 493004, 2010 | S. cerevisiae Mot1-301 galactose growth, 24 h; -100 = growth of slx-deleted rescue strain | growth activity, percent, % at 42 µM | shares compounds with Mot1-301 SUMO;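 active = Signal drops as the depositor expects, and the fitted half-maximal dose is no more than ten times the top valid tested dose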;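 also: more negative values mean stronger growth rescue toward the control strain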
Numbers stand for hits; . = inactive; / = not tested or not shown; + = active, no number.

SMILES | CHT PAM | CHT inh | Mot1-301 SUMO | MEKK2 mut-MEK5 | MEKK2 WT-MEK5 | MEKK3 PB1 HTS | Mot1 SUMO dose
Cc1ccc(/C(O)=C2\C(=O)C(=O)N(CCN(C)C)C2c2ccccc2F)cc1 (stereo not drawn) | . | . | . | . | . | . | /
CCCCn1c(N)c(N(CCOC)C(=O)c2ccc(Cl)c(S(=O)(=O)N3CCCCC3)c2)c(=O)[nH]c1=O | . | . | 698 | / | / | / | .
CCN(CC)C(=O)Cn1c(=O)n(CCCC(=O)NCc2ccccc2)c(=O)c2sccc21 | . | . | 539.5 | . | . | . | .
CCN(CC)CCCNC(=O)c1ccccc1C | . | . | . | . | . | . | /
CCOC(=O)c1cnc2c(OC)cccc2c1N1CCN(c2ccccc2OC)CC1 | . | . | + | . | . | . | .
COc1ccc(-c2noc(CCCC(=O)Nc3ccc(C(N)=O)cc3)n2)cc1OC | . | . | . | . | . | . | /
Cc1ccccc1C(=O)/C=C1\NC(=O)CS1 | . | . | 368 | . | . | . | .
CC(C)(C)NC(=O)C(c1cccs1)N(Cc1cccs1)C(=O)c1ccc(CN2CCOCC2)o1 (stereo not drawn) | . | . | + | . | . | . | .
Cc1ccc2nc(C)cc(N/N=C/c3cccc(O)c3)c2c1 | . | . | . | . | . | . | /
O=C(O)CSc1nc2ccccc2nc1Cc1ccccc1F | . | . | . | . | . | . | /
COc1ccc(CN2CCNC(=O)C2CC(=O)N(C)CC2CCOCC2)cc1C (stereo not drawn) | / | / | / | . | . | . | /
COc1cccc(-c2nc(NCC3CCCO3)c3ccccc3n2)c1O (stereo not drawn) | . | . | . | . | . | . | /
O=C(NC1CCCCC1)C(c1ccncc1)N(Cc1ccc2c(c1)OCO2)C(=O)C(F)(F)F (stereo not drawn) | . | . | 577 | . | . | . | .
COc1cc(/C=N/NC(=O)c2ccncc2)ccc1OC(=O)c1ccco1 | . | . | 404 | . | . | . | .
c1ccc(CNc2ncnc3sc4c(c23)CCC4)nc1 | . | . | 818 | . | . | . | .
COc1ccc(C2NC(=O)c3ccccc3O2)cc1 (stereo not drawn) | . | . | 529 | . | . | . | .
O=CNCCCc1nc2ccccc2n1CCc1ccccc1 | . | . | + | . | . | . | .
O=C(c1ccc2[nH]c(=O)c(=O)[nH]c2c1)N1CCN(c2ccccc2)CC1 | . | . | . | . | . | . | /
COc1ccc(C2=CSC3=NCCN23)cc1[N+](=O)[O-] | . | . | . | . | . | . | /
COc1ccc2c(c1)OC[C@H]1[C@H]2N2C(=O)c3cc(Br)ccc3NC(=O)[C@@]2(C)[C@H]1c1ccccc1 | . | . | 468 | / | / | / | .
COC(=O)c1c(C)cc(O)c(C=O)c1O | . | . | 567 | . | . | . | .
CCCCNc1c2c(nc3c(-c4ccccc4)c(C)nn13)CCC2 | . | . | . | . | . | . | /
CC(C)n1c(CN(C)c2ccccc2)nc2ccccc21 | . | . | 875 | . | . | . | .
O=C(COC(=O)c1c[nH]c(=O)[nH]c1=O)NCc1ccccc1 | . | . | . | . | . | . | /
CCCN(CCC)C(=O)CSc1ncccc1C(=O)O | . | . | 399 | . | . | . | .
CC(=O)c1ccc(N=C2SCCCN2C(=O)C2CCCC2)cc1 | . | . | 398 | . | . | . | .
CC(C)(C)NC(=O)CSc1nc2scc(-c3ccccc3)c2c(=O)[nH]1 | . | . | . | . | . | . | /
COc1ccc(NC(=O)CN(c2ccc(C(C)C)cc2)S(=O)(=O)c2c(C)noc2C)cc1OC | . | . | 367 | . | . | . | .
